An excerpt weighted towards active compounds, which were near 0.96% of everything screened.
DAGLB inhibitor: diacylglycerol lipase beta (human) inhibition; Q8NCG7; HEK293T DAGLB membrane lysate, EnzChek fluorogenic substrate; inhibition, % at 5.17 µM; actives 0.059% (n = 340,000); in the data active = inhibition above about 34%
V-ATPase pH: alters yeast V-ATPase proton transport; S. cerevisiae, pHLuorin cytosolic pH fluorescence; response, % at 10 µM; actives 0.37% (n = 350,000); AID 504577; in the data active = response mostly above about 7.3%, no sharp cut-off; inactive = mostly below about 5.4%; also: actives read high
Rtt109 HAT inh: C. albicans Rtt109 histone acetyltransferase inhibition; Q5AAJ8; actives 0.16% (n = 330,000); inhibition, % at 34.9 µM; purified Rtt109/Vps75, ThioGlo CoA-SH fluorescence, 4 h;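 active = inhibition of at least 50% in every replicate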
HDAC3 inhib: human HDAC3 inhibition; O15379; recombinant HDAC3, fluorogenic peptide/trypsin coupled, fluorescence; inhibition, % at 8.3 µM; actives 0.15% (n = 320,000); in the data active = inhibition above about 26%, passing the limit was not always enough
Target sequence (O15379 whole entry, looked up): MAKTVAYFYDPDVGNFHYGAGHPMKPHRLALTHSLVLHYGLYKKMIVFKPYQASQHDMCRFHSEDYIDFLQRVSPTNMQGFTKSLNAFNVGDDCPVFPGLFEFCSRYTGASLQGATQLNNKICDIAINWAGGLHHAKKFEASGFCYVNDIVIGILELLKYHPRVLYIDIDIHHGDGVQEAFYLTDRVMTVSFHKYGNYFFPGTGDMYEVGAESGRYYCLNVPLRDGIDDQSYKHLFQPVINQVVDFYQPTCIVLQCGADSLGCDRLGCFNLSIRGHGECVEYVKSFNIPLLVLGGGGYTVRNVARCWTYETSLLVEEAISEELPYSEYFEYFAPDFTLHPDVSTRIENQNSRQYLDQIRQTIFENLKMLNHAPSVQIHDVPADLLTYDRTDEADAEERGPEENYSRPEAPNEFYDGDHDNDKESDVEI
MIN6 prolif-1: induces beta-cell replication in MIN6 cells. proliferation, % at 10 µM. MIN6 cells proliferation, ATPlite luminescence, 48 h; cells starved in 0.2% serum; 100% = growth in 10% serum. actives 0.29% (n = 330,000);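 active = compounds whose signal lies at least 3.5 SD above the mean of all wells on their plate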
MIN6 prolif-2: MIN6 beta-cell replication induction, confirmed; shares compounds with MIN6 prolif-1; MIN6 beta-cell proliferation, ATPlite luminescence, 48 h; cells kept in 0.2% serum; scaled between 0.2% and 10% serum; proliferation increase, % at 50 µM; 920 tested, under 10 active; AID 463095;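 active = proliferation increase above 40% at any of the four tested concentrations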
A number is an active result.

How did CC(=O)Nc1ccc(NC(=O)C(C)OC(=O)c2cccc(S(=O)(=O)N3CCCCCC3)c2)cc1 (stereo not given) do in these assays?
DAGLB inhibitor: inactive; V-ATPase pH: 15.3; Rtt109 HAT inh: inactive; HDAC3 inhib: inactive; MIN6 prolif-1: 12.4; MIN6 prolif-2: inactive

How did CCCCCCNC(=O)Nc1ccccc1 do in these assays?
DAGLB inhibitor: inactive; V-ATPase pH: inactive; Rtt109 HAT inh: inactive; HDAC3 inhib: inactive; MIN6 prolif-1: 8.2; MIN6 prolif-2: inactive

What do the screens show for `CC1CN(C(=O)CCC(=O)NC(C)c2ccccc2)c2cc(Cl)ccc2O1` (stereo not given)?
DAGLB inhibitor: inactive; V-ATPase pH: inactive; Rtt109 HAT inh: inactive; HDAC3 inhib: inactive; MIN6 prolif-1: inactive

What do the screens show for `CCCCCn1c(=O)c(C(=O)OCC)c(O)c2ccccc21`?
DAGLB inhibitor: inactive; V-ATPase pH: inactive; Rtt109 HAT inh: inactive; MIN6 prolif-1: inactive

What do the screens show for `Cc1nc(N2CCCCC2)c2sc(=S)n(C)c2n1`?
DAGLB inhibitor: inactive; V-ATPase pH: inactive; Rtt109 HAT inh: inactive; HDAC3 inhib: inactive; MIN6 prolif-1: 8.9; MIN6 prolif-2: inactive

What do the screens show for `Cc1cc(Br)c(NC(=O)COC(=O)C2CCCCC2)c(Br)c1`?
DAGLB inhibitor: inactive; V-ATPase pH: inactive; Rtt109 HAT inh: inactive; HDAC3 inhib: inactive; MIN6 prolif-1: 11; MIN6 prolif-2: inactive

How did CNc1ccc(C=C2C=Cc3ccccc32)cc1 do in these assays?
DAGLB inhibitor: inactive; V-ATPase pH: inactive; Rtt109 HAT inh: inactive

What do the screens show for `N#Cc1ccc(CSCC(=O)O)cc1`?
DAGLB inhibitor: inactive; V-ATPase pH: inactive; Rtt109 HAT inh: inactive; HDAC3 inhib: inactive; MIN6 prolif-1: inactive

What do the screens show for `CCn1c(Cc2c(C)[nH]c3ccccc23)nnc1SCC(=O)NCc1ccccc1`?
DAGLB inhibitor: inactive; V-ATPase pH: inactive; Rtt109 HAT inh: inactive; HDAC3 inhib: inactive; MIN6 prolif-1: inactive

How did COCCOc1ccc(C(F)(F)F)cc1NC(=O)c1ccccc1F do in these assays?
DAGLB inhibitor: inactive; V-ATPase pH: inactive; Rtt109 HAT inh: inactive; HDAC3 inhib: inactive; MIN6 prolif-1: 6.7; MIN6 prolif-2: inactive

Results for CCOc1ccccc1N(CC(=O)Nc1cccnc1)S(C)(=O)=O ?
DAGLB inhibitor: inactive; V-ATPase pH: inactive; Rtt109 HAT inh: inactive; HDAC3 inhib: inactive; MIN6 prolif-1: inactive

How did CCOC(=O)c1cc(Cl)c2c(ccc3ccccc32)n1 do in these assays?
DAGLB inhibitor: inactive; V-ATPase pH: inactive

What do the screens show for `CCC(C)(C(=O)NC1CCCC1)N(Cc1ccco1)C(=O)Cc1cccs1` (stereo not given)?
DAGLB inhibitor: inactive; V-ATPase pH: inactive; Rtt109 HAT inh: inactive; HDAC3 inhib: inactive; MIN6 prolif-1: 12; MIN6 prolif-2: inactive

Results for CCN(Cc1ccccc1)S(=O)(=O)c1ccc(S(=O)(=O)N(Cc2cccc(OC)c2)CC2CCCO2)cc1 (stereo not given) ?
DAGLB inhibitor: inactive; V-ATPase pH: inactive; Rtt109 HAT inh: inactive; HDAC3 inhib: inactive; MIN6 prolif-1: inactive

What do the screens show for `CCOC(=O)C1CCN(C(=O)c2cc3c(-c4ccc(OC)c(OC)c4)nn(C)c3s2)CC1`?
DAGLB inhibitor: inactive; V-ATPase pH: inactive; Rtt109 HAT inh: inactive; HDAC3 inhib: inactive; MIN6 prolif-1: 12.2; MIN6 prolif-2: inactive

How did COc1cccc(CN(CC2CCCO2)S(=O)(=O)c2ccc(-n3cnnn3)c(OC)c2)c1 (stereo not given) do in these assays?
DAGLB inhibitor: inactive; V-ATPase pH: inactive; Rtt109 HAT inh: inactive; HDAC3 inhib: inactive; MIN6 prolif-1: 9.3; MIN6 prolif-2: inactive

Results for COc1ccc(-c2cc(C(F)(F)F)nc(N3CCN(c4ccc(F)cc4)CC3)n2)cc1OC ?
DAGLB inhibitor: inactive; V-ATPase pH: inactive; Rtt109 HAT inh: inactive

What do the screens show for `Cc1nc(NC(=O)c2ccc(Br)o2)ccc1Br`?
DAGLB inhibitor: inactive; V-ATPase pH: inactive; Rtt109 HAT inh: inactive; MIN6 prolif-1: 11.3; MIN6 prolif-2: inactive

How did CN(c1ncnc(N)c1[N+](=O)[O-])C1CCCCC1 do in these assays?
DAGLB inhibitor: inactive; V-ATPase pH: inactive; Rtt109 HAT inh: inactive; HDAC3 inhib: inactive; MIN6 prolif-1: 25; MIN6 prolif-2: inactive

Results for COc1ccc(/C(C)=N/NC(=O)C(NC(=O)c2ccccc2)c2n[nH]c(=O)c3ccccc23)c(OC)c1 (stereo not given) ?
DAGLB inhibitor: inactive; V-ATPase pH: inactive; Rtt109 HAT inh: inactive; HDAC3 inhib: inactive; MIN6 prolif-1: 6.8; MIN6 prolif-2: inactive

How did CN(c1ncnc(N)c1[N+](=O)[O-])C1CCS(=O)(=O)C1 (stereo not given) do in these assays?
DAGLB inhibitor: inactive; V-ATPase pH: inactive; Rtt109 HAT inh: inactive; HDAC3 inhib: inactive; MIN6 prolif-1: inactive

What do the screens show for `COc1ccc(/C(C)=N/NC(=O)CNC(=O)c2cccnc2)c(OC)c1`?
DAGLB inhibitor: inactive; V-ATPase pH: inactive; Rtt109 HAT inh: inactive; HDAC3 inhib: inactive; MIN6 prolif-1: 6.4; MIN6 prolif-2: inactive

How did Cc1onc(-c2ccccc2)c1C(=O)c1c[nH]c(C(=O)NCc2ccccn2)c1 do in these assays?
DAGLB inhibitor: inactive; V-ATPase pH: inactive; Rtt109 HAT inh: inactive; HDAC3 inhib: inactive; MIN6 prolif-1: inactive

How did Cc1ccc(NC2OC(CO)C(O)C2O)cc1[N+](=O)[O-] (stereo not given) do in these assays?
DAGLB inhibitor: inactive; V-ATPase pH: inactive; Rtt109 HAT inh: inactive; MIN6 prolif-1: inactive

Results for COc1ccc(CNc2nc3c(c(=O)n(Cc4ccc(Br)cc4)c(=O)n3C)n2C)cc1 ?
DAGLB inhibitor: inactive; V-ATPase pH: inactive; Rtt109 HAT inh: inactive; HDAC3 inhib: inactive; MIN6 prolif-1: inactive

Results for COc1cc(NC(=O)c2ccccc2F)c(OC)cc1NC(=O)CN1CCCCC1 ?
DAGLB inhibitor: inactive; V-ATPase pH: inactive; Rtt109 HAT inh: inactive; HDAC3 inhib: inactive; MIN6 prolif-1: 9.3; MIN6 prolif-2: inactive

How did Cn1cc(C(=O)NCCO)c(=O)c2ccccc21 do in these assays?
DAGLB inhibitor: inactive; V-ATPase pH: inactive; Rtt109 HAT inh: inactive; HDAC3 inhib: inactive; MIN6 prolif-1: inactive

What do the screens show for `O=C(CCNS(=O)(=O)c1ccc(Cl)cc1)N1CCC2(O)CCCCC2C1` (stereo not given)?
DAGLB inhibitor: inactive; V-ATPase pH: inactive; Rtt109 HAT inh: inactive; HDAC3 inhib: inactive; MIN6 prolif-1: 5.6; MIN6 prolif-2: inactive

Results for Cc1cccc(C(=O)Oc2csc(=S)n2C(=O)c2cccc(C)c2)c1 ?
DAGLB inhibitor: inactive; V-ATPase pH: inactive; Rtt109 HAT inh: inactive; HDAC3 inhib: inactive; MIN6 prolif-1: inactive

How did O=C(N/N=C/c1ccncc1)c1nc(-c2ccccc2)n2c1CCCCC2 do in these assays?
DAGLB inhibitor: inactive; V-ATPase pH: inactive; Rtt109 HAT inh: inactive; HDAC3 inhib: inactive; MIN6 prolif-1: 8.3; MIN6 prolif-2: inactive

What do the screens show for `Cc1cc(NC(=O)CCC(=O)N(CC(=O)NC2CCCC2)Cc2ccc(F)cc2)no1`?
DAGLB inhibitor: inactive; V-ATPase pH: inactive; Rtt109 HAT inh: inactive; HDAC3 inhib: inactive; MIN6 prolif-1: inactive
